Records with an inconclusive call do not appear. Activity calls are given as the source filed them. Calls follow the shape of the dose curve; as a rule, active = well fitted inhibition curve with a large enough effect; inconclusive = small, poorly fitted or top-dose-only effect, or effect the other way; inactive = no such curve, though single readings can be large or run the other way.
Assay: Quantitative high throughput screen for delayed death inhibitors of the malarial parasite plastid, 96 hour incubation (AID 488745); also: nearly all actives have a fitted effect of over 70% in size
Details: Plasmodium falciparum growth; series mostly up to 28.7 µM; activity change, negative = inhibition: at the top concentration
Description: NIH Molecular Libraries Probe Production Network [MLPCN]
NIH Chemical Genomics Center [NCGC]
Assay Provider: David Fidock and Eric Ekland, Columbia University
The goal of this screen is to discover new antimalarial compounds that act by inhibiting the development of the apicoplast in the malarial parasite Plasmodium falciparum. The biochemical processes that make this organelle essential for erythrocytic stage parasites are not well understood. However, antibiotics such as azithromycin and tetracycline, which target the apicoplast translational machinery, have a potent antimalarial effect.
We have developed a cell-based assay that measures parasite growth based on the expression of an integrated copy of a firefly luciferase reporter. To detect small molecules that cause this 'delayed death' phenotype, erythrocytes infected with the luciferase-expressing parasites were incubated with compounds for either one or two generations, corresponding to 48 and 96 hours, respectively. Compounds that inhibit parasite growth in the second generation, but not the first, should be enriched in antimalarials that target the apicoplast. Growth inhibition is detected by a decrease in luciferase activity
Four microliters of culture medium (RPMI 1640 with 0.5% w/v Albumax (GIBCO), 24 mM sodium bicarbonate and 10 ug/mL gentamycin) were dispensed by a Multi-drop Combi into white solid 1536-well plates (Grenier) and 23 nL compound was added by a pin tool. Four microliters of infected erythrocytes (2% hematocrit, 0.1% parasitemia final concentration) in culture medium were dispensed and the plates incubated for 96 hours at 37 C in 5% CO2. Two microliters of luciferase detection reagent was added and luminescence was detected by a ViewLux (PerkinElmer) reader
% is scaled to controls: 0 for no effect and ±100 for the full control effect; potency is read from the fitted curve at half-maximal effect.

SMILES	activity change, negative = inhibition	Potency
Cc1nccc2c1[nH]c1ccccc12	-2.88% (inactive)	
COc1cc(C(O)CN)ccc1O (stereo not given)	-0.49% (inactive)	
C=CCN1CC[C@]23CCCCC2[C@H]1Cc1ccc(O)cc13 (stereo not given in full)	10.1% (inactive)	
C#CCOC(=O)C1=CCCN(C)C1	-29.3% (inactive)	
NCCc1c[nH]c2ccc(O)cc12	11.9% (inactive)	
NC1CC1c1ccccc1 (stereo not given)	8.78% (inactive)	
O=C(O)Cc1cnc[nH]1	18% (inactive)	
CNCCc1ccc(O)c(O)c1	-26.8% (inactive)	
CCCN(CCC)C1CCc2ccc(O)cc2C1 (stereo not given)	2.12% (inactive)	
CCCN(CCC)[C@@H]1CCc2ccc(O)cc2C1	3.47% (inactive)	
CCCN1CCC[C@H](c2cccc(O)c2)C1	2.59% (inactive)	
CC(=O)NCCc1c[nH]c2ccccc12	-2.95% (inactive)	
O=C(O)CC[N+](=O)[O-]	-2.59% (inactive)	
CC[C@@]1(O)C(=O)OCc2c1cc1n(c2=O)Cc2cc3ccccc3nc2-1		1.47 µM (active)
C[C@@H]1O[C@H](C[N+](C)(C)C)C[C@H]1O	-28.2% (inactive)	
Cn1cnc(CCN)c1	1.83% (inactive)	
CC[C@@H]1C(=O)OC[C@@H]1Cc1cncn1C		inactive
CC(Cc1ccc(O)cc1)NCC(O)c1cc(O)cc(O)c1 (stereo not given)	2.38% (inactive)	
C[N+]1(C)C2CCC1CC(OC(=O)C(CO)c1ccccc1)C2 (stereo not given)		inactive
CC(C)Oc1cccnc1N(C)C1CCN(Cc2ccccc2)CC1	-1.62% (inactive)	

SMILES	activity change, negative = inhibition	Potency
NC(=O)CN1CC(O)CC1=O (stereo not given)	-6.01% (inactive)	
Clc1cnc(Oc2ccc(Oc3ncc(Cl)cc3Cl)cc2)c(Cl)c1	14.9% (inactive)	
COc1ccc2c(c[n+](C)c3c4cc5c(cc4ccc23)OCO5)c1OC	23.8% (inactive)	
NCc1cc(=O)[nH]o1	14.9% (inactive)	
CCCCc1ccc(C(=O)O)nc1	-22.2% (inactive)	
NC(CP(=O)(O)O)C(=O)O (stereo not given)	-2.02% (inactive)	
CC(=O)[C@H]1CCC2C3CC[C@H]4C[C@H](O)CC[C@]4(C)C3CC[C@@]21C (stereo not given in full)	-15.5% (inactive)	
NC1CCc2cc(O)c(O)cc2C1 (stereo not given)	-3.59% (inactive)	
NC(N)=NOCCC(N)C(=O)O (stereo not given)	14.8% (inactive)	
CS(=N)(=O)CC[C@H](N)C(=O)O (stereo not given in full)	-18.6% (inactive)	
c1ccc(CCCN2CCN(CCOC(c3ccccc3)c3ccccc3)CC2)cc1		2.08 µM (active)
CC1=NN=C(c2ccc(N)cc2)c2cc3c(cc2C1)OCO3	11.4% (inactive)	
NCCc1c[nH]c2ccccc12	1.24% (inactive)	
CCCN1CCO[C@@H]2c3cc(O)ccc3OC[C@H]21		inactive
S=C(NC1CCCCC1)N1CCC(c2cnc[nH]2)CC1	-6.7% (inactive)	
C[C@@H](N)Cc1cnc[nH]1	-6.36% (inactive)	
O=C(O)[C@@H]1CCN1	8.58% (inactive)	
C[C@]12N[C@H](Cc3ccccc31)c1ccccc12	6.03% (inactive)	
NC(CCP(=O)(O)O)C(=O)O (stereo not given)	-2.28% (inactive)	
Oc1ccc2c3c1O[C@H]1c4[nH]c5c(c4C[C@@]4(O)[C@@H](C2)N(CC2CC2)CC[C@]314)C[C@@]1(O)[C@H]2Cc3ccc(O)c4c3[C@@]1(CCN2CC1CC1)[C@H]5O4		2.08 µM (active)

From PubChem BioAssay (NCATS)
